# Laboratory results from PubChem BioAssay AID624311 (Broad Institute, 2012).
# The source made the active and inactive calls.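 The calls were made as follows: active = fluorescence dropping 30% or more below neutral controls, activity change at or below -30%; inactive = the rest.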
# Molecular target: Protein disulfide-isomerase (Homo sapiens) (UniProt P07237)
# Test: PDI inhibitors, fluorescent insulin aggregation, confirmation, orthogonal assay for PDI inhibitor project, biochemical, fluorescence, dry powder samples (AID 624311)
# Chain of Protein disulfide-isomerase (Homo sapiens) (P07237 whole entry, looked up): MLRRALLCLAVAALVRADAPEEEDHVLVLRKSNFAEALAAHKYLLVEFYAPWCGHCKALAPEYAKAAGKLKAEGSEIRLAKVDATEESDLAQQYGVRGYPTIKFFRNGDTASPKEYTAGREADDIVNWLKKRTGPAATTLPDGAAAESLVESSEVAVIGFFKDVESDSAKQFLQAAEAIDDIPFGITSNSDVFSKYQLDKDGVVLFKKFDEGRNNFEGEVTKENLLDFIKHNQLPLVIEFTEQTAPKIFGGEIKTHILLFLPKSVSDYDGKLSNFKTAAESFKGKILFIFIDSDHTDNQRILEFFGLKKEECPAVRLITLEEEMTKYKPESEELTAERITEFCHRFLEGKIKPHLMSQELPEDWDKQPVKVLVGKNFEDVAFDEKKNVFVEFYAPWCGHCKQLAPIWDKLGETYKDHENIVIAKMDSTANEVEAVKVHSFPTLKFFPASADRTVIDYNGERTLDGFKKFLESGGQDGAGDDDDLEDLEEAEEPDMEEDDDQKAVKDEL
compound,measurement,value
C[C@H]1CN([C@@H](C)CO)C(=O)c2cccc(NS(C)(=O)=O)c2O[C@H]1CN(C)Cc1ccc(Oc2ccccc2)cc1,outcome,inactive
